NOMO-1 viab: NOMO-1 AML cell viability reduction, primary screen, STK33 inhibitor project, CellTiter-Glo luminescence; 37,000 compounds, 7.5% hits; NOMO-1 AML viability, 72 h; AID 2330, 2010; inhibition, % (test concentration not listed); in the data active = inhibition above about 80%; inconclusive = no clear call, values can overlap the other calls
PD-1 reverse act: activators reversing PD-1 mediated T-cell inhibition, primary screen, luminescence, primary human CD4 T cells, PD-L1 beads; CellTiter-Glo 96 h; activation, % (test concentration not listed); 29,000 tested, under 10 active; AID 2316, 2010; call rule not given here;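 also: 0% = median vehicle wells and 100% = positive control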
Hedgehog inh: Hedgehog pathway signaling inhibitors, primary screen, luminescence, Shh-LIGHT2 cells, Gli-luciferase; 22,000 compounds, 2.1% hits; inhibition, % (concentration not given with the values); Shh-LIGHT2 Gli-luciferase reporter, 30 h;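 active = mean inhibition across valid replicates above about 65%, limit read from the data; inconclusive = mean under the limit, yet half or more replicates past it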;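 also: pathway switched on by Shh-conditioned medium diluted 1 in 25 in low serum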
MITF inh: inhibitors of MITF, primary screen, MITF inhibitor project, cell-based, luminescence. TRPM1 promoter luciferase, 24 h. inhibition, % (no concentration beside the values). 37,000 compounds, 0.28% hits. AID 2240, 2010; in the data active = inhibition above about 85%; inconclusive = no clear call, values can overlap the other calls; inactive = below about 68%;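 also: human melanocyte line stably carrying TRPM1 promoter luciferase reporter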
Active calls of the source: *. Only some compounds are listed: those with a hit (about 7.8% of all), similar ones and a draw of the others.

CCn1c(=S)[nH]c2ccccc2c1=O was read as NOMO-1 viab -17.2, PD-1 reverse act -20.6, Hedgehog inh 53.4 and MITF inh 5.7.
For O=C(CC1(O)C(=O)N(Cc2ccc(Cl)cc2)c2ccc(Cl)cc21)c1ccc2c(c1)OCCO2 (configuration not stated) the results were NOMO-1 viab 129.4*, PD-1 reverse act -2.0 and MITF inh 28.6.
C[C@@H]1CN([C@@H](C)CO)C(=O)c2cccc(NC(=O)CCCCCC(=O)Nc3ccccc3N)c2O[C@@H]1CN(C)Cc1ccc(Oc2ccccc2)cc1 was read as NOMO-1 viab 126.2*, PD-1 reverse act -7.0 and MITF inh 2.3.
C[C@@H]1CN([C@H](C)CO)C(=O)c2cccc(NC(=O)c3ccc(-c4nccs4)cc3)c2O[C@H]1CN(C)Cc1ccc(C(=O)Nc2ccccc2N)cc1 was read as NOMO-1 viab 128.1*, PD-1 reverse act -1.9 and MITF inh 22.9.
CN(/N=C(\C#N)C(=O)C1CC1)c1ccc(Cl)cc1 was read as NOMO-1 viab 29.5, PD-1 reverse act -0.9, Hedgehog inh 11.9 and MITF inh -4.4.
For C[C@H]1CN([C@@H](C)CO)C(=O)Cc2cc(NC(=O)Nc3ccc(C(F)(F)F)cc3)ccc2O[C@@H]1CN(C)S(=O)(=O)c1ccc(F)cc1 the results were NOMO-1 viab 68.9, Hedgehog inh 23.8 and MITF inh 36.7.
For C[C@H]1CN([C@@H](C)CO)C(=O)Cc2cc(NS(=O)(=O)c3ccccc3)ccc2O[C@H]1CN(C)Cc1ccc(-c2ccccc2)cc1 the results were NOMO-1 viab 31.3, PD-1 reverse act 1.5, Hedgehog inh -8.2 and MITF inh 2.5.
For C[C@H]1CN([C@@H](C)CO)C(=O)Cc2cc(NC(=O)CCCCCC(=O)Nc3ccccc3N)ccc2O[C@@H]1CN(C)Cc1ccc(-c2ccccc2)cc1 the results were NOMO-1 viab 140.4*, PD-1 reverse act 0.3 and MITF inh 19.1.
Screening O=c1[nH]c2ccccc2n1CCCSc1nc2ccccc2[nH]1 returned NOMO-1 viab 61.7, PD-1 reverse act 0.1, Hedgehog inh -30.6 and MITF inh -13.6.
Screening O=C(C(C(=O)N1CCCCC1)C12CC3CC(CC(C3)C1)C2)N1CCCCC1 returned NOMO-1 viab 13.7, PD-1 reverse act 2.1 and MITF inh 3.0.
For Cc1cc(C)c2c3c1C1C=CCC1CN3C(C(=O)O)C1CC=CC21 (configuration not stated) the results were NOMO-1 viab 115.0*, PD-1 reverse act -1.2, Hedgehog inh 39.8 and MITF inh 8.6.
`CC(C)C(NS(=O)(=O)c1ccccc1F)C(=O)O` (configuration not stated) gave NOMO-1 viab 2.8, PD-1 reverse act 2.9 and MITF inh -16.1.
`Cc1ccc(S(=O)(=O)Nc2ccc3c(c2)C(=O)N([C@@H](C)CO)C[C@@H](C)[C@H](CN(C)Cc2ccc(Oc4ccccc4)cc2)O3)cc1` gave NOMO-1 viab 56.8, Hedgehog inh 29.5 and MITF inh 13.2.
`C[C@H]1CN([C@@H](C)CO)C(=O)Cc2cc(NC(=O)CCCCCC(=O)Nc3ccccc3N)ccc2O[C@@H]1CN(C)CC1CC1` gave NOMO-1 viab 21.1, PD-1 reverse act 1.6 and MITF inh -6.0.
`C[C@@H]1CN([C@@H](C)CO)C(=O)c2cccc(NC(=O)NC3CCCCC3)c2O[C@H]1CN(C)CC1CCCCC1` gave NOMO-1 viab 102.3*, PD-1 reverse act -1.9, Hedgehog inh 5.3 and MITF inh 30.2.
Screening COc1cc2c(Cc3ccc(OC)c(OC)c3)nccc2cc1O returned NOMO-1 viab 34.3, PD-1 reverse act 2.8, Hedgehog inh -2.2 and MITF inh 43.0.
Screening Cc1ccc2c(=O)c(C(=O)c3ccccc3)coc2c1 returned NOMO-1 viab 130.3*, PD-1 reverse act -0.4 and MITF inh -18.1.
For O=c1c2ccccc2nnn1CN1CCCCC1 the results were NOMO-1 viab 22.0, PD-1 reverse act 0.0, Hedgehog inh 42.6 and MITF inh -3.3.
CCCCCC(O)CC(O)CCc1ccc(O)c(OC)c1 (configuration not stated) was read as Hedgehog inh -34.3.
For COc1cc(C(Nc2ccccn2)c2cc(Cl)c3cccnc3c2O)cc(Br)c1O (configuration not stated) the results were NOMO-1 viab 47.9 and MITF inh -3.2.
For C[C@@H]1CN([C@@H](C)CO)C(=O)c2cccc(NC(=O)c3nc4ccccc4s3)c2O[C@H]1CN(C)S(=O)(=O)c1ccc(Cl)cc1 the results were NOMO-1 viab 92.9*, PD-1 reverse act -3.2, Hedgehog inh -14.4 and MITF inh 28.2.
Screening CC(C)(C)c1ccc(-c2n[nH]c(S(C)(=O)=O)c2C#N)cc1 returned NOMO-1 viab 17.8, PD-1 reverse act -0.9 and MITF inh -8.8.
C[C@@H]1O[C@@H](O[C@H]2[C@H](O[C@H]3CC[C@@]4(C)C(CC[C@]5(C)C4CC=C4C6CC(C)(C)CC[C@]6(C(=O)O)CC[C@]45C)[C@]3(C)CO)OC[C@H](O)[C@@H]2O)[C@H](O)[C@H](O)[C@H]1O (some centres not stated) was read as NOMO-1 viab 119.3*, PD-1 reverse act -8.7, Hedgehog inh 73.7* and MITF inh 26.0.
For Cn1nnnc1SCC(=O)Nc1ccc2ccccc2c1 the results were NOMO-1 viab 14.0, PD-1 reverse act -0.7 and MITF inh -29.7.
Screening CC1=CC(C)(C)Nc2ccc(OC(=O)CN3C(=O)c4cccc([N+](=O)[O-])c4C3=O)cc21 returned NOMO-1 viab 115.3*, PD-1 reverse act -12.9 and MITF inh 33.0.
For CC1(C)CC[C@]2(C(=O)O)CC[C@]3(C)C(=CCC4[C@@]5(C)CC[C@H](O[C@@H]6O[C@H](C(=O)O)[C@@H](O[C@@H]7OC[C@@H](O)[C@H](O)[C@H]7O)[C@H](O)[C@H]6O)C(C)(C)C5CC[C@]43C)C2C1O (some centres not stated) the results were NOMO-1 viab -4.5, PD-1 reverse act -2.0, Hedgehog inh -18.4 and MITF inh -7.6.
`C[C@@H]1CN([C@H](C)CO)C(=O)Cc2cc(NC(=O)Nc3ccccc3)ccc2O[C@H]1CN(C)S(=O)(=O)c1ccccc1` gave NOMO-1 viab -16.3, PD-1 reverse act -1.1 and MITF inh -7.6.
Screening C[C@H](CO)N1C[C@H](C)[C@H](CN(C)Cc2ccc(C(=O)Nc3ccccc3N)cc2)Oc2c(NS(=O)(=O)c3ccc(F)cc3)cccc2C1=O returned NOMO-1 viab 133.2*, PD-1 reverse act -1.5 and MITF inh 20.7.
Cc1ccc(C(C)C)c(OC(=O)CS(=O)c2ccc(C(F)(F)F)cc2[N+](=O)[O-])c1 (configuration not stated) was read as NOMO-1 viab 129.6*, PD-1 reverse act -12.2 and MITF inh 20.7.
For c1cnc2cc(Oc3ccc4nccnc4c3)ccc2n1 the results were NOMO-1 viab 27.2, PD-1 reverse act -0.4, Hedgehog inh -8.5 and MITF inh -53.4.
Screening O=C(O)CCC(=O)Nc1ccc(Cc2ccncc2)cc1 returned NOMO-1 viab -16.2, PD-1 reverse act 0.8, Hedgehog inh -14.7 and MITF inh -9.8.
For C[C@@H]1CN([C@@H](C)CO)C(=O)c2cccc(NC(=O)Nc3ccc4c(c3)OCO4)c2O[C@@H]1CN(C)Cc1ccc(Oc2ccccc2)cc1 the results were NOMO-1 viab 94.6*, PD-1 reverse act -3.8, Hedgehog inh 56.0 and MITF inh -5.0.

From PubChem
